{"source": "paper PMC5540273", "about": "(PLoS ONE, 2017);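 also: KINOMEscan kinase panel screen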"}
{"system": "CDK4", "conditions": "concentration: 1 μM, replicates: in singlicate; n = 1", "units": {"%Inh": "%"}}
{"smiles": "COC(=O)c1c(-c2ccccc2)c2cc(C)ccc2c(=O)n1Cc1ccccc1", "%Inh": 0}
{"smiles": "CCc1ccc(-c2ccc3c(c2)-c2nn(C)cc2S(=O)(=O)N3C)cc1", "%Inh": 0}
{"smiles": "O=C(Nc1ccc2c(c1)OCO2)NC1CCN(c2ccnc(NCc3ccc(F)cc3)n2)CC1", "note": "[GSK1379859]", "%Inh": 13}
{"smiles": "Cc1nnc(-c2ccc(C)c(-c3ccc(C(=O)O)cc3)c2)o1", "note": "[GW608005]", "%Inh": 29}
{"smiles": "CCCNC(=O)Nc1ccc(Oc2ncnc3ccn(C)c23)cc1", "%Inh": 20}
{"smiles": "CCC(=O)c1c(-c2ccccc2)c2cc(Cl)ccc2c(=O)n1Cc1cc(C(=O)NC2CC2)n(C)n1", "%Inh": 0}
{"smiles": "COc1ccc(CNC(=O)NC2CCN(c3ccnc(Nc4ccc(F)cc4)n3)C2)cc1", "note": "(stereo not shown) [GSK1379706]", "%Inh": 49}
{"smiles": "CCC(=O)c1c(-c2ccccc2)c2cc(Cl)ccc2c(=O)n1Cc1cc(S(C)(=O)=O)n(CC(F)F)n1", "%Inh": 0}
{"smiles": "COc1cccc(C2=C(Nc3cccc(C(=O)O)c3)C(=O)NC2=O)c1", "note": "[SB-390770]", "%Inh": 0}
{"smiles": "COc1cc(OC)cc(-c2cc3cnc(N)nc3nc2NC(=O)NC(C)(C)C)c1", "%Inh": 0}
{"smiles": "Nc1ncnc2c1ncn2-c1cccc(F)c1", "note": "[SKF-97560]", "%Inh": 30}
{"smiles": "CN1C(=O)C(Nc2ccccc2)=C(c2ccccc2)C1=O", "note": "[SB-300079]", "%Inh": 11}
{"smiles": "COc1cc2nccc(Nc3cccc(Oc4ccccc4)c3)c2cc1OC.Cl", "note": "[GW284543]", "%Inh": 30}
{"smiles": "COc1ccc(-c2coc3ccc(-c4nnc(SCc5cccc(C#N)c5)o4)cc23)cc1", "%Inh": 0}
{"smiles": "Cc1ccccc1COc1cc(-n2cnc3cc(Cl)ccc32)sc1C(N)=O", "note": "[GW813349]", "%Inh": 0}
{"smiles": "Nc1ncnc2c1ncn2-c1cccc2ccccc12", "note": "[SKF-97184]", "%Inh": 13}
{"smiles": "COc1cc2nccc(Nc3ccc(OCc4ccc(NC(C)=O)cc4)cc3)c2cc1OC.Cl", "note": "[GW440135]", "%Inh": 34}
{"smiles": "O=C(Nc1n[nH]c2cc(-c3ccccc3F)ccc12)C1CC1", "note": "[SB-733371]", "%Inh": 0}
{"smiles": "O=C(NCc1cccs1)c1cc(C(=O)c2c(Cl)cccc2Cl)c[nH]1", "note": "[GW823670]", "%Inh": 0}
{"smiles": "COc1ccc(Nc2nccc(N3CCC(NS(=O)(=O)c4ccc(NC(C)=O)cc4)C3)n2)cc1", "note": "(stereo not shown) [GSK1379729]", "%Inh": 13}
{"smiles": "COC(=O)c1c(-c2ccccc2)c2cc(Br)ccc2c(=O)n1Cc1ccc(S(C)(=O)=O)cc1", "%Inh": 0}
{"smiles": "COc1ccc(-c2cc3c(C)nc(N)nc3n([C@H]3CC[C@H](O)CC3)c2=O)cn1", "%Inh": 0}
{"smiles": "Nc1n[nH]c2nnc(-c3ccccc3)c(-c3ccccc3)c12", "note": "[GW554060]", "%Inh": 22}
{"smiles": "CCS(=O)(=O)c1ccc(OC)c(Nc2ncc(-c3ccc(F)cc3)o2)c1.Cl", "note": "[GW591947]", "%Inh": 14}
{"smiles": "Nc1n[nH]c2ncc(-c3ccccc3)cc12", "note": "[SB-517081]", "%Inh": 23}
{"smiles": "OCCCNc1nccc(-c2c(-c3cccc(C(F)(F)F)c3)nn3cc(C(F)(F)F)ccc23)n1", "note": "[GW630813]", "%Inh": 29}
{"smiles": "CCc1nc(-c2cccc(C)c2)c(-c2ccncc2)s1", "%Inh": 0}
{"smiles": "CCC(=O)c1c(-c2ccccc2)c2cc(Cl)ccc2c(=O)n1Cc1cc(S(C)(=O)=O)n(CCC(C)(C)O)n1", "%Inh": 0}
{"smiles": "Cc1ccc(Oc2ccc(Nc3ncnc4cc[nH]c34)cc2C)cn1", "%Inh": 29}
{"smiles": "Nc1nccc2scc(-c3ccc4c(c3)CCN4C(=O)Cc3ccccc3)c12", "note": "[GSK2576924]", "%Inh": 13}
{"smiles": "Cc1cccc(-c2nc(Nc3ccc4c(cnn4C)c3)c3ccccc3n2)n1", "note": "[GW876731]", "%Inh": 1}
{"smiles": "COC(=O)c1c(-c2ccccc2)c2cc(Br)ccc2c(=O)n1Cc1ccc(NC(=O)CCC(=O)O)cc1", "%Inh": 8}
{"smiles": "COc1ccc(-c2cc3c(C)nc(N)nc3n([C@H]3CC[C@H](OCCO)CC3)c2=O)cn1", "%Inh": 0}
{"smiles": "O=C(Nc1n[nH]c2nc(-c3ccccc3)c(Br)cc12)C1CC1", "note": "[SB-708998]", "%Inh": 10}
{"smiles": "COc1cc2ncn(-c3cc(OCCCc4ccccc4)c(C(N)=O)s3)c2cc1OC", "note": "[GSK205189]", "%Inh": 0}
{"smiles": "COc1cc(Nc2ccnc3ccc(C(F)(F)F)cc23)cc(OC)c1OC", "note": "[GW577382]", "%Inh": 10}
{"smiles": "Cc1ccc(-c2ccc3c(ccc4sc5c(c43)NC[C@@H](C)N=C5N(C)C)n2)cn1", "%Inh": 0}
